Values joined by “and” are separate entries in the source; they are usually repeats but may differ in a detail not shown here. Equal entries are not always repeated. Out of some 16,000 compounds screened, about 2,600 (16%) were called active. Roughly 20% stayed inconclusive and do not appear here. Calls come from the whole dose curve; as a rule, active = well fitted curve in the direction sought with a large enough effect; inconclusive = small, poorly fitted or top-dose-only effect, or effect the other way; inactive = no such curve, though single readings can be large or run the other way. Only a sample is shown. A structure can be active in one record and inactive in another.
These compounds were tested against Cytochrome P450 2D6 (Homo sapiens) (UniProt P10635) (assay: Cytochrome panel assay with activity outcomes). Conditions: recombinant CYP, pro-luciferin dealkylation, luminescence, p450-cyp2d6; series mostly up to 57.1 µM.
Sequence of Cytochrome P450 2D6 (Homo sapiens) (P10635 whole entry, looked up): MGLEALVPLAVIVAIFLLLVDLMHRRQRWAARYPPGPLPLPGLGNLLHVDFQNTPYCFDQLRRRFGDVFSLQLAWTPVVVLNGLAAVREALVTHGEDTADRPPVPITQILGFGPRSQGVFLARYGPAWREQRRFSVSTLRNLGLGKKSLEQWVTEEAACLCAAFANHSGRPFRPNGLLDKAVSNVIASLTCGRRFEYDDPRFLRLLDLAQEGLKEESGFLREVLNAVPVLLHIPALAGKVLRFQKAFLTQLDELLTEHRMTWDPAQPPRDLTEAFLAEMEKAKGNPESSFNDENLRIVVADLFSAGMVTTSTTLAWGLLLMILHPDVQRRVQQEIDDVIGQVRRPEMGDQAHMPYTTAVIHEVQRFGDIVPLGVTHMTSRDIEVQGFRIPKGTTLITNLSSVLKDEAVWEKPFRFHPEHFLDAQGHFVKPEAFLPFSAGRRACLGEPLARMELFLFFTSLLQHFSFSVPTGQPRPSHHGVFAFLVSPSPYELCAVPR
% is set by controls: 0 for no effect and ±100 for the full control effect.

Compound | AC50 | activity, negative = inhibition
CC(=O)c1c(C(C)=O)c(C)n(NC(=O)c2ccncc2)c1C | inactive | 
CCCCN(c1ccccc1)c1ncnc2c1cnn2C |  | -12.5% [at 11.4 µM] (inactive)
CCC(C)(C)c1ccc(Oc2cccc(C(=O)O)c2)cc1 |  | 13.3% [at 11.4 µM] (inactive)
COCC(=O)Nc1c(I)c(C(=O)NC[C@@H](O)CO)c(I)c(C(=O)N(C)C[C@@H](O)CO)c1I | inactive | 
CCNc1ncc2nc(-c3ccc(Cl)cc3)c(=O)n(C3CC3)c2n1 | inactive | 
C[N+](C)(CCCOc1ccccc1)c1ccccc1 | 0.0158 µM (active) | 
NC(=O)Nn1c(CCC(=O)O)ccc1-c1ccc(F)cc1 | inactive | 
CCn1c(O)c(/C=N/N=C2CCCC2)c2ccc(C3=NNC(=O)CC3)cc21 | inactive | 
CC(=O)N1CCC2(CCN(Cc3ccncc3)CC2)CC1 | inactive | 
CCCc1cc(=O)[nH]c(=S)[nH]1 | inactive | 
CS/C(N)=N/N=C/c1ccc([N+](=O)[O-])cc1 | inactive | 
NS(=O)(=O)c1ccc(NCc2ccccc2OCc2ccccc2F)cc1 | 15.8 µM (active) | 
CN1CCN(c2ncnc3ccc(-c4ccc5c(c4)OCO5)cc23)CC1 | 0.251 µM (active) | 
Clc1ccccc1-c1cc(NCCN2CCOCC2)ncn1 | inactive | 
NC[C@@H]1O[C@H](C23CC4CC(CC(C4)C2)C3)Cc2c1ccc(O)c2O | inactive | 
CC(Cc1ccccc1)N/C=C1\CC(=O)NC1=O (stereo not drawn) | inactive | 
Cc1ccc(/C=N/NC(=O)CSc2nc3ccccc3n2C)s1 | 7.08 µM (active) | 
CC1(C)CC(=O)C2=C(C1)N(Cc1cccnc1)C(=O)C2(NC(=O)c1cccnc1)C(F)(F)F (stereo not drawn) | inactive | 
CCCOc1ccc(C2C(=O)N(C3CCCCC3)CC(=O)N2C2CC2)cc1OC (stereo not drawn) | inactive | 
OC[C@H]1O[C@H](n2cnc3c(NC4CCCC4)nc(Cl)nc32)[C@@H](O)[C@@H]1O | inactive | 
COc1cccc(Nc2ncc3ncc(=O)n(C4CC4)c3n2)c1 | inactive | 
C=CCn1c(SCC(=O)NC2CCCCC2)nnc1C1CCCCC1 | inactive | 
C/C(O)=C\c1nc2ccccc2oc1=O | inactive | 
CC(=O)C1=C(O)C=C(c2ccco2)CC1c1ccco1 (stereo not drawn) | inactive | 

Compound | AC50 | activity, negative = inhibition
CC(=O)SCC[N+](C)(C)C | inactive | 
Cc1cccc(CSCCNC(=O)c2ccc(N(C)S(=O)(=O)c3ccccc3)cc2)c1 | 3.98 µM (active) | 
N[C@H](C(=O)O)[C@H](OCc1ccccc1)C(=O)O | 7.94 µM (active) | 
CCc1ccc(CN(C(=O)c2cc3ccccc3oc2=O)C2CCS(=O)(=O)C2)cc1 (stereo not drawn) | inactive | 
O=C(N/C(=C\c1cccnc1)C(=O)N1CCOCC1)c1cccc(Br)c1 | inactive | 
N#CC(c1ccccn1)(c1ncc(C(F)(F)F)cc1Cl)N1CCOCC1 (stereo not drawn) | inactive | 
CCNc1ncc2nc(CCc3ccccc3)c(=O)n(Cc3ccc(F)cc3)c2n1 | inactive | 
O=C(C1CCN(S(=O)(=O)N2CCOCC2)CC1)N1CCN(Cc2ccccc2)CC1 | inactive | 
Cc1ccc(C(=O)NCC2CCCO2)cc1N1CCCC1=O (stereo not drawn) | inactive | 
NCCCC(=O)O | inactive | 
COC(=O)N1CCC2(CC1)CCN(c1cccc(-c3ccccc3)c1)CC2 | inactive | 
O=C(O)CC(O)C(=O)O (stereo not drawn) | inactive | 
COc1ccc(NC(=O)CN(C)S(=O)(=O)c2ccc(Cl)cc2)c([N+](=O)[O-])c1 | inactive | 
Cc1ccc(S(=O)(=O)N[C@H]2COC(=O)CC=C[C@@H](C)[C@H]3C=C[C@H](O)[C@@H](COC(=O)CC=C[C@H]2C)O3)cc1 |  | -6.53% [at 11.4 µM] (inactive) and 13.3% [at 11.4 µM] (inactive)
Cc1nn(C(C)C(=O)N2CCc3ccccc32)c(C)c1[N+](=O)[O-] (stereo not drawn) | inactive | 
CCCCN1C(=O)CC(Sc2ccccc2C(=O)O)C1=O (stereo not drawn) | inactive | 
CCCCn1c(SC(C)C(N)=O)nc2cc(C(=O)OC)ccc2c1=O (stereo not drawn) | inactive | 
Clc1ccc(CSC2=NCCN2)cc1Cl | 3.16 µM (active) | 
CN1CCN(c2ncc3nc(-c4cn(C)c5ccccc45)c(=O)n(C)c3n2)CC1 | inactive | 
Cn1cccc1C(=O)N1CCC2(CCCN(Cc3ccc(C#N)cc3)C2)CC1 | inactive | 
Cc1ccc(C)c(NC(=O)Cn2nnc(C(=O)NCc3cccs3)c2N)c1 | inactive | 
Cc1cc(C(F)F)n2ncc(C(=O)NCc3ccccc3C(F)(F)F)c2n1 | 5.01 µM (active) | 
COCC(=O)Oc1c(S(=O)(=O)c2ccc(C)cc2)c(C)nn1-c1ccccc1 | inactive | 
N#Cc1cccc(-c2nccc(-n3ccnc3)n2)c1 | 12.6 µM (active) | 

Compound | AC50 | activity, negative = inhibition
CC(C)COCC1CC2(CC(C)(c3csc(N)n3)OC2=O)C(=O)O1 (stereo not drawn) | inactive | 
CN(C)Cc1ccccc1-c1ccc2ncnc(NCc3ccccc3)c2c1 | 7.94 µM (active) | 
Cc1cccn2c(=O)c(/C=N/O)c(N3CCCC3)nc12 | inactive | 
O=C(Nc1cccc(F)c1)Nc1ccccn1 | inactive | 
Cc1noc(C)c1C(=O)N1CCC[C@@]2(CCN(c3ncccn3)C2)C1 | inactive | 
COc1ccc(-c2cc(C(=O)O)c3c(C)nn(-c4ccccn4)c3n2)cc1 | inactive | 
O=c1c(-c2cccs2)nc2cnc(Oc3ccccc3)nc2n1C1CC1 | inactive | 
CCC(Sc1nc(C)cc(=O)[nH]1)C(=O)Nc1nc2c(s1)CCCC2 (stereo not drawn) | inactive | 
CC(C)n1c(O)c(/C=C2\C=Nc3ccccc32)sc1=Nc1ccccc1 | inactive | 
CCOC(=O)C1(S(=O)(=O)c2ccc(Cl)cc2)CCN(Cc2ccc(Cl)cc2)CC1 | 3.55 µM (active) | 
COc1ccc(NC(=O)C(F)(F)F)cc1OC | inactive | 
Cn1ccnc1C[C@@](C)(O)c1ccccc1 |  | -12.1% [at 11.4 µM] (inactive)
O=CN1CCN(C[C@H](O)CN2CCCCC2)CC1 |  | 9.19% [at 11.4 µM] (inactive)
O=c1c2ccc([N+](=O)[O-])c3cccc(c32)c2nc3ccccc3n12 | inactive | 
C#CCSc1nnc(-c2cc3c(C(F)(F)F)nn(C)c3s2)n1C | inactive | 
CC(=O)n1nc(-c2ccco2)nc1N | inactive | 
Nc1nc(-c2ccccc2)c(-c2ccccc2)c(-c2nc(N)nc(-c3ccccc3)c2-c2ccccc2)n1 |  | -0.539% [at 11.4 µM] (inactive)
COc1ccc(-n2c(C)cc(C=O)c2C)cc1Cl | inactive | 
Nc1ccc(N2C(=O)c3ccccc3C2=O)c(Cl)c1 | inactive | 
Cc1ccc(C(=O)NC(=S)Nc2ccc3c(c2)OCCO3)c(C)c1 | inactive | 
c1cncc(CNc2nc(-c3ccoc3)nc3ccccc23)c1 | 5.01 µM (active) | 
CC1=NNC(=S)NCCCN2CCN(CCCNC(=S)NN=C(C)C=NNC(=S)NCCCN3CCN(CCCNC(=S)NN=C1)CC3)CC2 |  | -0.261% [at 11.4 µM] (inactive)
Cc1sc2ccccc2[n+]1CCC(C)S(=O)(=O)[O-] (stereo not drawn) | inactive | 
COC(Cn1c(C)c(C(C)=O)c(C(C)=O)c1C)OC | inactive | 

Compound | AC50 | activity, negative = inhibition
O=C(CNC(=O)c1cccs1)NCC(=O)OCc1ccc(Cl)cc1 | 15.8 µM (active) | 
CCCOc1ccccc1-c1nc2n[nH]nc2c(=O)[nH]1 | inactive | 
O=C(Nc1cccc(C(=O)Nc2ccc(S(=O)(=O)O)c3cc(S(=O)(=O)O)cc(S(=O)(=O)O)c23)c1)Nc1cccc(C(=O)Nc2ccc(S(=O)(=O)O)c3cc(S(=O)(=O)O)cc(S(=O)(=O)O)c23)c1 | inactive | 
COc1ccc(NC(=O)N2CCCC3(CCN(S(C)(=O)=O)CC3)C2)cc1 | inactive | 
OC[C@@H]1O[C@@H](n2cnc3cncnc32)[C@@H](O)[C@H]1O | inactive | 
COCCCNC(=O)c1c(N)n(/N=C/c2ccccn2)c2nc3ccccc3nc12 | inactive | 
COc1ccc(Oc2ncc3nc(-c4cn(C)c5ccccc45)c(=O)n(C)c3n2)cc1 | inactive | 
O=c1cnc2cnc(Nc3ccccc3)nc2n1Cc1cccs1 | inactive | 
N[C@H](Cc1ccc(Cl)cc1)C(=O)O | inactive | 
C[C@@H](CCc1ccccc1)NC[C@H](O)c1ccc(O)c(C(N)=O)c1 | 3.98 µM (active) and 2 µM (active) | 
O=C(O)Cc1nn(Cc2ccc(Br)cc2F)c(=O)c2ccccc12 | inactive | 
O=C(O)C[n+]1ccccc1 |  | -8.09% [at 11.4 µM] (inactive)
CC(C)C(=O)Nc1ccc(Sc2ccc(F)cc2)cc1 | inactive | 
CCCCc1ccc(NC(=S)NCc2cccs2)cc1 | 4.47 µM (active) | 
O=C1[C@H]2[C@H]3[C@H](O)[C@H](O)C/C(=N/OCc4ccccc4)[C@H]3CC[C@@H]2C(=O)N1Cc1ccc2c(c1)OCO2 |  | -14.6% [at 11.4 µM] (inactive)
O=C(NC12CC3CC(CC(C3)C1)C2)N1CCN(c2nc(-c3ccccc3)cs2)CC1 | inactive | 
O=C1CCN(S(=O)(=O)c2ccccc2)N1 | inactive | 
COCCNc1cc(-c2ccccc2C(F)(F)F)ncn1 | inactive | 
O=c1cc(N2CCOCC2)oc2c(-c3ccccc3)cccc12 | inactive and 25.1 µM (active) | 
COc1ccc(C2C(C#N)=C(N)N(Nc3ccccc3)C3=C2C(=O)CC(C)(C)C3)cc1C (stereo not drawn) | inactive | 
COCCn1c(=O)c(-c2cccs2)nc2cncnc21 | inactive | 
